# ChEMBL document CHEMBL3433997, “St. Jude Leishmania screening dataset” (2016)
# Target: Glucose transporter (Leishmania mexicana) (UniProt O61059)
# Assay: ST_JUDE_LEISH: Cytotoxicity at 2uM final concentration against transgenic Leishmania Mexicana promastigotes LmGT2 that are glucose transport deficient and complemented with the L. Mexicana glucose transporter 2. Activity is measured by DNA content using SYBR green in vitro
# Format: functional
row,SMILES,inhibition [%]
1,CN(C)C(=S)N/N=C1/C(=O)Nc2ccccc21,1.43
2,O=C(Nc1ccccc1)N(Cc1ccc(-c2cccc(CNCc3ccc4c(c3)OCO4)c2)cc1)C1CCN(Cc2ccccc2)CC1,2.9
3,COc1cccc(CC(=O)N2CCC(n3c(C)nc4ccc(F)cc43)CC2)c1,2.33
4,O=C(/C=C/c1ccc(Cl)c(Cl)c1)NCCCCCN1CCCN(C(=O)Nc2ccc(Cl)cc2)CC1,0.01
5,Brc1cc2c(cc1C=NNc1nc(=Nc3ccccc3)[nH]c(=Nc3ccccc3)[nH]1)OCO2,-2.12
6,CCc1cc2c3c(N)nc(N)nc3ccc2n1C(CC)CC,65.2
7,Nc1nc(N)c2c(CCc3ccc(Cl)c(Cl)c3)cccc2n1,8.14
8,COc1cc(Br)c(S(=O)(=O)n2cc(CN3CCC(N)CC3)c3cc(Cl)ccc32)cc1OC,0.57
9,O=C(NCC1CCN(Cc2ccc(F)cc2)C1)c1cc(-c2cccc(C(F)(F)F)c2)cs1 (stereo unspecified),-6.61
10,CC(Cc1ccc(CN2CCN(Cc3ccccc3)CC2)cc1)NCC(O)c1cccc(C(F)(F)F)c1 (stereo unspecified),5.25
11,CCOc1ccc(C2CCN(CCCCNC(=O)c3ccc(NC(=O)c4ccc(Cl)cc4)cc3)CC2)c(Cl)c1,1.92
12,Cc1cccc2nc(-c3cccc(-c4cccc(CNCC5CCCO5)c4)c3)[nH]c12 (stereo unspecified),1.17
13,COCC(=O)N(Cc1ccccc1-c1cccc(CNCc2ccc3c(c2)OCO3)c1)C1CCN(Cc2ccccc2)CC1,1.77
14,NC(=O)N1CCN(Cc2ccc(Br)cc2)CC1,1
15,COc1ccc(CNc2ccc3nc(N)nc(N)c3c2)cc1,-1.87
16,Cc1cccc(-n2c(Nc3ccc(C)c(Cl)c3)nc3ccc(S(=O)(=O)NC(C)C(C)C)cc32)c1 (stereo unspecified),-0.08
17,CN1CCCC1CNS(=O)(=O)c1ccc(C(=O)NCC2CC2)cc1 (stereo unspecified),1.36
18,COc1cc2c(cc1OC)CN(CCc1ccc(NC(=O)c3cc4cc(OC(F)(F)F)ccc4[nH]3)cc1)CC2,1.17
19,O=C(/C=C/c1ccc(Cl)c(Cl)c1)NCCCCCCN1CCCN(C(=O)Nc2ccc(C(F)(F)F)cc2)CC1,2.88
20,COc1ccc(C(=O)CCC(=O)N(Cc2ccc(-c3ccc(CNCCc4ccc(S(C)(=O)=O)cc4)cn3)cc2)C2CCN(Cc3ccccc3)CC2)cc1F,2.72
21,CN(C)CCOc1cc(NC(=O)Nc2ccc(Cl)cc2C(F)(F)F)ccc1I,-3.2
22,Cc1cccc(CNc2nc(C)cc(NCCC(=O)NCc3cccc(F)c3)n2)c1,4.51
23,Cc1cccc2nc(-c3ccc(-c4ccc(CN5CCN(c6ccc(C#N)cn6)CC5)cc4)s3)[nH]c12,-0.38
24,CS(=O)(=O)c1ccc(-c2cc(C(F)(F)F)nc(N[C@@H]3CCCC[C@H]3OCc3ccccc3)n2)cc1,1.66
25,CCOc1cc(Br)c(C(C)NC(=O)c2ccccc2)cc1OCC (stereo unspecified),1.97
26,CC(=O)c1ccc(NC(=O)Nc2ccc(N(C)c3ccnc(Nc4cccc(CS(C)(=O)=O)c4)n3)cc2)cc1,4.04
